Read-out in experiment [1]: Human Leukocyte Antigen - DR isotype (HLADR), HLA-DRA (gene 3122)
Put plainly: BSK_BE3C_HLADR: BioMAP Diversity Plus: BE3C Assay for Human Leukocyte Antigen - DR isotype (HLADR) Biomarker Activity (AID 2283032). As to conditions: primary human bronchial epithelial cells; actives raise or lower the signal. The gist of the method:
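Human primary bronchial epithelial cells in the BE3C system were exposed to chemicals for 24 h, after which HLA-DR levels were quantified by ELISA. Activity was fitted bidirectionally, gain or loss of signal, against DMSO as negative control and baseline.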

Read-out in experiment [2]: Interferon-gamma inducible Protein 10 (IP10), CXCL10 (gene 3627)
Put plainly: BSK_BE3C_IP10: BioMAP Diversity Plus: BE3C Assay for Interferon-gamma inducible Protein 10 (IP10) Biomarker Activity (AID 2283034). The conditions noted are these: primary human bronchial epithelial cells; actives raise or lower the signal. The gist of the method:
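Human primary bronchial epithelial cells were exposed to chemicals for 24 hours, after which IP-10 levels were measured by ELISA. Data were fitted bidirectionally against DMSO, which served as the negative control and activity baseline.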

Read-out in experiment [3]: Monokine induced gamma interferon (MIG), CXCL9 (gene 4283)
Put plainly: BSK_BE3C_MIG: BioMAP Diversity Plus: BE3C Assay for Monokine induced gamma interferon (MIG) Biomarker Activity (AID 2283035).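 Note: MIG protein measured by ELISA in BE3C cultures after 24 h of dosing.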 The conditions noted are these: primary human bronchial epithelial cells; actives raise or lower the signal. The procedure, abridged:
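ELISA read-out of MIG in human lung bronchial epithelial primary cultures, 24 h post-dosing. Bidirectional curve fit vs DMSO baseline.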

Read-out in experiment [4]: Transforming growth factor beta 1 (TGFb1), TGFB1 (gene 7040)
Description: BSK_BE3C_TGFb1: BioMAP Diversity Plus: BE3C Assay for Transforming growth factor beta 1 (TGFb1) Biomarker Activity (AID 2283036). The conditions noted are these: primary human bronchial epithelial cells; actives raise or lower the signal. The procedure, abridged:
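Human primary bronchial epithelial cells (BE3C system) were dosed with chemical and TGF-b1 levels measured by ELISA at 24 h. Activity was fitted bidirectionally relative to DMSO negative control as baseline.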

Read-out in experiment [5]: Plasminogen activator inhibitor-1 (PAI1), SERPINE1 (gene 5054)
Description: BSK_BE3C_PAI1: BioMAP Diversity Plus: BE3C Assay for Plasminogen activator inhibitor-1 (PAI1) Biomarker Activity (AID 2283037). The conditions noted are these: primary human bronchial epithelial cells; actives raise or lower the signal. The gist of the method: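 Human primary bronchial epithelial cells were exposed to chemical for 24 h, then PAI-1 was quantified by ELISA. Activity was fitted bidirectionally relative to the DMSO negative control baseline.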

Read-out in experiment [6]: urokinase plasminogen activator (uPA), PLAU (gene 5328)
Put plainly: BSK_BE3C_uPA: BioMAP Diversity Plus: BE3C Assay for urokinase plasminogen activator (uPA) Biomarker Activity (AID 2283038).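 Note: uPA protein level quantified by ELISA in cell cultures; uPA read one day after compound addition.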 As to conditions: primary human bronchial epithelial cells; actives raise or lower the signal. The gist of the method: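 Bronchial epithelial cells (human, primary); chemical 24 h; uPA by ELISA; bidirectional fit vs DMSO. SRB (0.1%, after 10% TCA fixation, 560 nm) in parallel cultures for cytotoxicity.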

Read-out in experiment [7]: Urokinase-type plasminogen activator receptor (uPAR), PLAUR (gene 5329)
Put plainly: BSK_BE3C_uPAR: BioMAP Diversity Plus: BE3C Assay for Urokinase-type plasminogen activator receptor (uPAR) Biomarker Activity (AID 2283039).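 Note: uPAR protein level measured by ELISA on the cells; cells exposed to compound for one day before measurement.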 The conditions noted are these: primary human bronchial epithelial cells; actives raise or lower the signal. The procedure, abridged:
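Primary human bronchial epithelial cells were dosed with chemical and harvested 24 h later; uPAR was quantified by ELISA. Activity was fitted bidirectionally against DMSO as negative control and baseline.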

Read-out in experiment [8]: Interleukin-6 (IL6), IL6 (gene 3569)
Description: BSK_CASM3C_IL6: BioMAP Diversity Plus: CASM3C Assay for Interleukin-6 (IL6) Biomarker Activity for (AID 2283040). As to conditions: primary human coronary artery smooth muscle cells; actives raise or lower the signal.

Read-out in experiment [9]: Tissue plasminogen activator (tPA), PLAT (gene 5327)
Description: BSK_BE3C_tPA: BioMAP Diversity Plus: BE3C Assay for Tissue plasminogen activator (tPA) Biomarker Activity (AID 2283041).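 Note: tPA level quantified by ELISA one day after compound addition.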 As to conditions: primary human bronchial epithelial cells; actives raise or lower the signal. The gist of the method:
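Human primary bronchial epithelial cells were dosed with chemical and tPA biomarker levels measured by ELISA 24 hours later. Activity was fitted bidirectionally against DMSO as negative control and baseline.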

Read-out in experiment [10]: Interleukin-8 (IL8), CXCL8 (gene 3576)
Put plainly: BSK_CASM3C_IL8: BioMAP Diversity Plus: CASM3C Assay for Interleukin-8 (IL8) Biomarker Activity (AID 2283042).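 Note: IL-8 protein level quantified by ELISA.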 As to conditions: primary human coronary artery smooth muscle cells; actives raise or lower the signal.

Read-out in experiment [11]: Human Leukocyte Antigen - DR isotype (HLADR), HLA-DRA (gene 3122)
Description: BSK_CASM3C_HLADR: BioMAP Diversity Plus: CASM3C Assay for Human Leukocyte Antigen - DR isotype (HLADR) Biomarker Activity (AID 2283043).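 Note: cell-surface HLA-DR protein level quantified by ELISA.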 The conditions noted are these: primary human coronary artery smooth muscle cells; actives raise or lower the signal.

Read-out in experiment [12]: Macrophage colony-stimulating factor (MCSF), CSF1 (gene 1435)
Put plainly: BSK_CASM3C_MCSF: BioMAP Diversity Plus: CASM3C Assay for Macrophage colony-stimulating factor (MCSF) Biomarker Activity (AID 2283044).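 Note: M-CSF protein amount quantified by ELISA after 24 h exposure.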 The conditions noted are these: primary human coronary artery smooth muscle cells; actives raise or lower the signal.

Read-out in experiment [13]: Low-density lipoprotein receptor (LDLR), LDLR (gene 3949)
Put plainly: BSK_CASM3C_LDLR: BioMAP Diversity Plus: CASM3C Assay for Low-density lipoprotein receptor (LDLR) Biomarker Activity (AID 2283045).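 Note: LDLR protein level on the cell surface quantified by ELISA.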 As to conditions: primary human coronary artery smooth muscle cells; actives raise or lower the signal.

Read-out in experiment [14]: Monocyte Chemoattractant Protein-1 (MCP1), CCL2 (gene 6347)
Description: BSK_CASM3C_MCP1: BioMAP Diversity Plus: CASM3C Assay for Monocyte Chemoattractant Protein-1 (MCP1) Biomarker Activity (AID 2283046).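 Note: MCP-1 level quantified by ELISA 24 h after dosing.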 The conditions noted are these: primary human coronary artery smooth muscle cells; actives raise or lower the signal.

The nature of experiment [15]: BSK_CASM3C_Proliferation: Cell Proliferation Assessment in the BioMAP Diversity Plus: CASM3C Assay (AID 2283047).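 Note: sulforhodamine B total protein stain as relative cell number at 560 nm; sub-confluent cells exposed 48 h before staining; fitted both ways against DMSO so gain or loss of cell number.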 The conditions noted are these: primary human coronary artery smooth muscle cells.
Read-out in experiment [16]: Monokine induced gamma interferon (MIG), CXCL9 (gene 4283)
Description: BSK_CASM3C_MIG: BioMAP Diversity Plus: CASM3C Assay for Monokine induced gamma interferon (MIG) Biomarker Activity (AID 2283048).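 Note: MIG protein level measured by ELISA.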 The conditions noted are these: primary human coronary artery smooth muscle cells; actives raise or lower the signal.

Read-out in experiment [17]: serum amyloid A (SAA), SAA1 (gene 6288)
Description: BSK_CASM3C_SAA: BioMAP Diversity Plus: CASM3C Assay for serum amyloid A (SAA) Biomarker Activity (AID 2283049).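 Note: SAA protein level quantified by ELISA.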 The conditions noted are these: primary human coronary artery smooth muscle cells; actives raise or lower the signal.

Experiment [18] is described as follows: BSK_CASM3C_SRB: Viability Assessment in the BioMAP Diversity Plus: CASM3C Assay (AID 2283050).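 Note: total protein by SRB staining as cytotoxicity measure in parallel cultures.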 The conditions noted are these: primary human coronary artery smooth muscle cells.
Read-out in experiment [19]: Thrombomodulin, THBD (gene 7056)
Description: BSK_CASM3C_Thrombomodulin: BioMAP Diversity Plus: CASM3C Assay for Thrombomodulin Biomarker Activity (AID 2283051).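 Note: thrombomodulin protein level measured by ELISA 24 h after dosing.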 As to conditions: primary human coronary artery smooth muscle cells; actives raise or lower the signal.

Read-out in experiment [20]: Vascular cell adhesion molecule 1 (VCAM1), VCAM1 (gene 7412)
Put plainly: BSK_4H_VCAM1: BioMAP Diversity Plus: 4H Assay for Vascular cell adhesion molecule 1 (VCAM1) Biomarker Activity (AID 2283033).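 Note: cell-surface VCAM-1 protein measured by ELISA.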 As to conditions: primary human endothelial cells (HUVEC); actives raise or lower the signal. The gist of the method:
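Primary human umbilical vein endothelial cells were exposed to chemicals for 24 h, after which VCAM-1 was quantified by ELISA. Responses were fitted bidirectionally against DMSO as negative control and activity baseline.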

Activity calls are given as the source filed them. Rule for the calls: active = hit-call score of the fitted dose curve at least 0.9, where 1 is the maximum; inactive = score below 0.9.

`CCCCCCCCCCO`: the outcome in experiment [1], in experiment [2], in experiment [3], in experiment [4], in [5] and in experiment [6] was inactive. In addition, the result in [7], in experiment [8], in experiment [9], in [10], in experiment [11] and in experiment [12] was inactive. The result in experiment [13], in experiment [14], in experiment [15], in experiment [16], in experiment [17] and in [18] was inactive. The result in [19] was inactive.
One may read the AC50 as the concentration at which the activity in the assay is half-maximal. As for `CNCc1cc(F)ccc1Oc1ccc(Cl)c(Cl)c1`, the concentration at half-maximal activity (AC50) in [1] is 27.9 µM (active); in experiment [13], 13.8 µM (active); in experiment [15], 22 µM (active). Also, the outcome in [2], in [3], in experiment [4], in experiment [5], in experiment [6] and in [7] was inactive. For the same compound, the outcome in [8], in [9], in [10], in experiment [11], in experiment [12] and in experiment [14] was inactive. Moreover, the outcome in [16], in [17], in experiment [18] and in [19] was inactive.
Consider `Nc1ccc2c(c1)C(=O)c1ccccc1C2=O`, for which the result in [1], in experiment [20], in [2], in experiment [3], in experiment [5] and in experiment [6] was inactive. Further, the result in experiment [7], in experiment [8], in [9], in [10], in [11] and in experiment [12] was inactive. In addition, the result in experiment [13], in experiment [16], in experiment [17], in experiment [18] and in [19] was inactive. Besides, the AC50 in [15] is 14.3 µM (active).
`NCCO`: the result in experiment [1], in [20], in experiment [2], in experiment [3], in experiment [5] and in experiment [6] was inactive. In addition, the result in experiment [7], in experiment [8], in experiment [9], in [10], in experiment [11] and in [12] was inactive. For the same compound, the outcome in [13], in experiment [14], in experiment [15], in experiment [16], in experiment [17] and in experiment [18] was inactive. Moreover, the AC50 in experiment [19] is 0.937 µM (active).
For the compound `CCOc1ccc2c(c1)C(C)=CC(C)(C)N2`, the result in experiment [1], in [20], in experiment [2], in experiment [3], in experiment [5] and in experiment [6] was inactive. Also, the result in experiment [7], in [8], in experiment [9], in experiment [10], in experiment [11] and in [12] was inactive. Further, the result in [13], in experiment [14], in experiment [15], in experiment [16], in experiment [17] and in experiment [18] was inactive. The outcome in [19] was inactive.
As to `CCCCCCCCCCCC(=O)OC`, the outcome in experiment [1], in experiment [20], in [2], in [3], in experiment [5] and in [6] was inactive. For the same compound, the result in experiment [7], in experiment [8], in experiment [9], in experiment [10], in experiment [11] and in experiment [12] was inactive. For the same compound, the outcome in experiment [13], in [14], in [15], in experiment [16], in experiment [17] and in experiment [18] was inactive. In addition, the outcome in experiment [19] was inactive.
For the compound `CC(=O)OC/C=C(\C)CCC=C(C)C`, the result in experiment [1], in [20], in [2], in experiment [3], in [5] and in experiment [6] was inactive. Further, the outcome in [7], in experiment [8], in experiment [9], in [10], in experiment [11] and in experiment [12] was inactive. Further, the outcome in experiment [13], in [14], in [15], in experiment [16], in experiment [17] and in experiment [18] was inactive. For the same compound, in [19], the result was inactive.
